High-throughput results as filed in PubChem.
The list is not random: actives were taken first. Their share in the collection is about 6%.
Tau FP inhib: inhibitors of human tau fibril formation; P10636; K18 P301L tau heparin fibrillization, Alexa594 FP, 6 h; Potency, µM (top dose mostly 57.7 µM), inactives show at the top dose activity, negative = inhibition, most hits filed as inhibitors; hit rate 0.39% among 280,000; AID 1468; further: nearly all actives have a fitted effect of over 55% in size
Target sequence (P10636 561-689 P618L limits assumed): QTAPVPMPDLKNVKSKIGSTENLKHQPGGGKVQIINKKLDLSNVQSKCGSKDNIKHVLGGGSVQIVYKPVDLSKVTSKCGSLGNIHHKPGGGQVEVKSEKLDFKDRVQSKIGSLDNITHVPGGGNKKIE
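Quantitative HTS format: compounds meet 15 uM recombinant K18 P301L tau and Alexa 594-tau tracer in 100 mM sodium acetate pH 7; 20 uM heparin triggers fibrillization at 37 C over 6 hr; FP gives the signal.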
VDR inhibitor: blocks the human vitamin D receptor; P11473; VDR-SRC2-3 peptide fluorescence polarization, 2 h; Potency, µM, inactives show max response, negative = inhibition, usual class: inhibitors; hit rate 0.93% among 400,000; AID 504847
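Measured by FP: displacement of SRC2-3 coactivator peptide from VDR by library compounds, following a two-hour ambient incubation.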
Tau fluor cs: counter-screen for tau fibril formation inhibitors | tau K18 P301L Alexa594 fluorescence, heparin fibrillization | hit rate 0.93% among 280,000 | AID 1463 | Potency, µM (doses to about 57.7 µM), without a hit: top-dose activity change, negative = decrease; further: nearly all actives have a fitted effect of over 55% in size
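Human tau K18 P301L (15 uM unlabeled, 0.24 uM Alexa 594-labeled) in 100 mM sodium acetate pH 7 with 20 uM heparin, 6 hr at 37 C. ThT 30 uM added, 1 hr ambient; Alexa 594 FP and total fluorescence read at 555/632 nm.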
PLK1 PBD inh: PLK1 (human) polo-box domain binding inhibition; Potency, µM, for inactives: max response, negative = inhibition, actives largely listed as inhibitors; AID 720504; Plk1 PBD binding of FITC phosphopeptide, fluorescence polarization; P53350; hit rate 2.8% among 360,000; further: series mostly up to about 57 µM; nearly all actives have a fitted effect of over 65% in size
Sfp PPTase inh: Sfp phosphopantetheinyl transferase inhibition. Potency, µM, for the others: largest response in the series, negative = inhibition, hits mostly inhibitors. Q9F4F7. hit rate 3.5% among 310,000. Biochemical Sfp PPTase activity, qHTS;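 further: the enzyme is Sfp with the accession as filed and its product quenches rhodamine fluorescence; 0% = enzyme reaction without inhibitor and -100% = no enzyme wells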
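Sfp 15 nM + cpd, 15 min RT; start w/ rhodamine-CoA 5 uM, BHQ-2-YbbR 12.5 uM (final); 50 mM Hepes pH 7.6, 10 mM MgCl2, 0.01% NP-40, 0.01% BSA; read 525/598 nm at 0 and 30 min.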
Tau fibril ThT: inhibitors of human tau fibril formation, thioflavin T binding; P10636; recombinant tau K18 P301L (four-repeat tau fragment), heparin-induced fibrillization, ThT fluorescence; Potency, µM (doses to about 57.4 µM), for inactives: at the highest dose activity, negative = inhibition, hits mostly inhibitors; hit rate 2.1% among 270,000; further: nearly all actives have a fitted effect of over 55% in size
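K18 P301L tau (15 uM + 0.24 uM Alexa 594-tagged), heparin 20 uM, NaOAc pH 7, 6 h 37 C; ThT 30 uM, 1 h RT, ex 450/em 510 nm.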
An asterisk follows results filed as active; ? = inconclusive; . = no result shown; [ ] = remark or other dose. The call rests on the fitted dose curve; in most records, active means well fitted curve in the direction sought with a large enough effect; inconclusive means small, poorly fitted or top-dose-only effect, or another doubt; inactive means no such curve, though single readings can be large; an effect the other way counts as inactive or inconclusive. Unless noted, on the % scale 0 is the no-effect control and ±100 the full control effect; potency means the concentration at half of the fitted maximal effect.

SMILES | Tau FP inhib | VDR inhibitor | Tau fluor cs | PLK1 PBD inh | Sfp PPTase inh | Tau fibril ThT
COc1ccc(C(=O)NCCc2sc(-c3ccc(Cl)cc3)nc2C)c(OC)c1 | 6% | 5% | -13% | . | . | ?
O=C(CSc1oc(-c2ccco2)nc1S(=O)(=O)c1ccc(Cl)cc1)Nc1ccc(F)cc1 | ? | -7% | ? | . | . | -6%
Cc1ccc(S(=O)(=O)N2CCCC2C(=O)OCc2ccco2)cc1 (stereo not drawn) | ? | 2% | -14% | -18% | ? | 28µM*
CCN(CC)C(=O)c1sc(NC(=O)c2cc(-c3ccc(C)s3)nc3ccccc23)c(C(=O)OC)c1C | -8% | -29% | -28% | 15µM* | 13µM* | -20%
O=C(O)c1ccc(/C=N\Nc2ccc(S(=O)(=O)N3CCOCC3)cc2[N+](=O)[O-])cc1 | 3% | -14% | -20% | 0% | 4% | ?
COc1cc(OC)c(C(=O)OC(C)C(=O)Nc2cccc(C(F)(F)F)c2)cc1OC (stereo not drawn) | 7% | -25% | -3% | -9% | 15% | 8%
COc1ccc(C2CC(c3cccs3)=Nc3ccccc3S2)cc1 (stereo not drawn) | 7% | -17% | -3% | 0% | 22µM* | -6%
COCCN1C(=O)c2[nH]nc(-c3ccccc3O)c2C1c1ccc(Cl)c(Cl)c1 (stereo not drawn) | -13% | 8% | ? | . | . | -12%
Cc1cc(C(=O)N/N=C/c2ccccn2)n[nH]1 | -1% | 2% | 2% | 6% | 40µM* | -4%
COc1ccc(-c2nc3cc(NC(=O)c4ccc(C)cc4)ccc3o2)cc1Cl | ? | -7% | -21% | . | . | ?
c1ccc(Cc2nnc3sc(C4COc5ccccc5O4)nn23)cc1 (stereo not drawn) | -4% | ? | -9% | 15µM* | ? | ?
CC(C)C(=O)NC(=S)/C=C1/N(C)c2ccccc2C1(C)C | 10% | -4% | ? | -27% | ? | ?
Cc1ccc(C)n1-c1ccc(N(C)C)cc1 | ? | ? | ? | -22% | 40µM* | 13µM*
CC(C)Oc1ccc(CNC(=O)c2ccc(CS(=O)Cc3ccccc3Cl)o2)cc1 (stereo not drawn) | ? | 12% | -6% | . | . | -6%
COc1ccc2c(C)c(CCC(=O)NCCc3ccccc3OC)c(=O)oc2c1 | -8% | 3% | -11% | . | . | -10%
Cc1ccc(-c2nc3c(c(=O)c4ccccc4n3C)c(=O)n2Cc2ccco2)cc1 | ? | -16% | -2% | -16% | 4µM* | ?
COCCOCC(O)CN1CCN(c2ccc(C)cc2)CC1 (stereo not drawn) | 6% | -13% | 2% | -16% | 79µM* | 3%
COc1ccc(C(=O)CSC#N)cc1OC | ? | ? | -9% | 24µM* | -1% | 16µM*
N#Cc1c(C(F)(F)F)cc(-c2cccs2)nc1SCC(=O)Nc1cccc(Br)c1 | ? | -14% | ? | . | . | ?
COc1ccccc1NS(=O)(=O)c1cc(NC(=O)Nc2cccc(C)c2)ccc1N1CCCCC1 | 28µM* | ? | ? | ? | -15% | ?
Cc1cc(/C=C2\SC(=S)NC2=O)c(C)n1-c1cccc(O)c1 | 14% | -20% | ? | ? | ? | 16µM*
Nc1nnnn1/N=C/c1cc(Cl)ccc1O | . | 0% | . | ? | 13% | .
NS(=O)(=O)c1ccccc1 | -1% | -3% | 0% | -18% | 9% | .
S=c1nc(COc2ccccc2)[nH]c2ccccc12 | . | -20% | . | -14% | 32µM* | .
C=CCn1c(SCCN)nnc1-c1cccc(S(=O)(=O)N2CCOCC2)c1 | . | -23% | . | -4% | . | .
Cc1ccc2c(C)ccc(O)c2n1 | 2% | -13% | -8% | -3% | 45µM* | -5%
S=c1[nH]nc(C2CCCCC2)n1/N=C/c1ccc(Br)cc1 | . | 16% | . | ? | ? | .
O=C(O)c1cccc(Cn2c(Cl)c(/C=N/Nc3ccccc3)sc2=O)c1 | ? | ? | ? | ? | 8.9µM* | 18µM*
